Laboratory results as given in PubChem BioAssay (EPA / NIEHS).
Records with an inconclusive call do not appear. Active and inactive are the calls of the source. The calls were made as follows: active = hit-call score of the fitted dose curve at least 0.9, where 1 is the maximum; inconclusive = response in the unintended direction; inactive = score below 0.9.

Tests used:
[1] = TOX21_p53_BLA_p2_viability: Viability Assessment in the Tox21 HCT-116 p53 Agonism Beta-lactamase Assay, Phase 2 (AID 2283591);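 also: compound exposure lasted 16 h at 37 °C; actives lower the ATP signal meaning cytotoxicity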
Outline: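 HCT-116 p53-bla cells (4000/well) rested 5 h at 37C, then received compounds in DMSO (217-fold dilution) for 16 h at 37C, 5% CO2. After the CCF4 read, CellTiter-Glo was added; ATP luminescence was read after 30 min at room temperature.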

[2] = target: Cellular tumor antigen p53 (Homo sapiens) (UniProt P04637); assay: TOX21_p53_BLA_p2_ratio: Tox21 HCT-116 p53 Agonism Beta-lactamase Assay, Ratio, Phase 2 (AID 2283592)
Outline: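 HCT116 p53-bla; 4000 cells/well; 5 h pre-incubation; cpd in DMSO, 217-fold dilution; 16 h 37C/5% CO2; CCF4-AM 2 h RT; Ex 405, Em 460/530 ratio; DMSO = baseline; positive fitting direction.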

[3] = TOX21_p53_BLA_p3_viability: Viability Assessment in the Tox21 HCT-116 p53 Agonism Beta-lactamase Assay, Phase 3 (AID 2283593);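 also: cells exposed to compound for 16 h before reading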
Outline: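 HCT-116 cells (4000/well) rested 5 h at 37C, then got DMSO compounds by pin tool (217-fold dilution) for 16 h at 37C, 5% CO2. After the bla read, CellTiter-Glo was added and luminescence read at 30 min, room temperature.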

[4] = target: Cellular tumor antigen p53 (Homo sapiens) (UniProt P04637); assay: TOX21_p53_BLA_p3_ratio: Tox21 HCT-116 p53 Agonism Beta-lactamase Assay, Ratio, Phase 3 (AID 2283596)
Outline: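 HCT116 p53-bla cells (4000/well) given compound in DMSO (217-fold dilution) after 5 h, incubated 16 h at 37C. CCF4-AM substrate 2 h at room temperature; 460/530 nm emission ratio, gain fitted against DMSO.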

[5] = target: Cellular tumor antigen p53 (Homo sapiens) (UniProt P04637); assay: TOX21_p53_BLA_p5_ratio: Tox21 HCT-116 p53 Agonism Beta-lactamase Assay, Ratio, Phase 5 (AID 2283599)
Outline: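 HCT-116 cells carrying a p53-inducible beta-lactamase reporter were seeded at 4000 cells/well and dosed after 5 h with compound in DMSO (217-fold dilution). After 16 h at 37C, CCF4-AM substrate was added for 2 h, and the 460/530 nm emission ratio was scored as gain-of-signal versus DMSO.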

[6] = target: Cellular tumor antigen p53 (Homo sapiens) (UniProt P04637); assay: TOX21_p53_BLA_p4_ratio: Tox21 HCT-116 p53 Agonism Beta-lactamase Assay, Ratio, Phase 4 (AID 2283601)
Outline: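 HCT116 cells carrying an inducible beta-lactamase reporter were plated at 4000 cells/well, rested 5 h, then exposed to compounds in DMSO (217-fold dilution) for 16 h at 37C. CCF4-AM substrate was loaded 2 h at room temperature; 460/530 nm emission ratio scored gain-of-signal versus DMSO.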

Measured: outcome

Cellular tumor antigen p53 (Homo sapiens), sequence (P04637 whole entry, looked up): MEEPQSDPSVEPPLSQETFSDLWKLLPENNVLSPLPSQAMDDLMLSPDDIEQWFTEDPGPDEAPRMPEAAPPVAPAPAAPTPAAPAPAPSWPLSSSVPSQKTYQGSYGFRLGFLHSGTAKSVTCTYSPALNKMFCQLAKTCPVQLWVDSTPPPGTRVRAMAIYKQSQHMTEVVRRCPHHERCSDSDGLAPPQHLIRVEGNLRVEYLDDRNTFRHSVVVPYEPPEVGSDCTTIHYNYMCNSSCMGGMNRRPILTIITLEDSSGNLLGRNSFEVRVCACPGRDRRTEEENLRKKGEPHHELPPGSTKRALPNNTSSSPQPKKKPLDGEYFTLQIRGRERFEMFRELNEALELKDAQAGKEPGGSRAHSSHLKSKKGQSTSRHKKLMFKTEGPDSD

NC(=O)CI
inactive: all assays above
